The record followed here is ChEMBL document CHEMBL2218924, “A broad activity screen in support of a chemogenomic map for kinase signalling research and drug discovery” (Biochem J, 2013).

The target in test [1] is Serine/threonine-protein kinase SIK1 (Homo sapiens) (UniProt P57059). Particulars: at 10 µM.
Test [2] addresses SRSF protein kinase 1 (Homo sapiens) (UniProt Q96SB4). Particulars: at 1 µM.
The target is the same in test [3]. The conditions noted are these: at 10 µM.
Test [4] addresses SRSF protein kinase 2 (Homo sapiens) (UniProt P78362). The conditions noted are these: at 1 µM.
The target is the same in test [5]. The conditions noted are these: at 10 µM.
Test [6] has as its target Serine/threonine-protein kinase 33 (Homo sapiens) (UniProt Q9BYT3). Particulars: at 1 µM.
For test [7] the target is unchanged. Particulars: at 10 µM.
Test [8] has as its target Serine/threonine-protein kinase PLK2 (Homo sapiens) (UniProt Q9NYY3). The conditions noted are these: at 1 µM.
Test [9] has the same target. Particulars: at 10 µM.
In test [10] the target is Tyrosine-protein kinase SYK (Homo sapiens) (UniProt P43405). Particulars: at 1 µM.
For test [11] the target is unchanged. The conditions noted are these: at 10 µM.
Test [12] deals with T1, Mitogen-activated protein kinase kinase kinase 7 (Homo sapiens) (UniProt O43318).
T1 sequence (whole entry): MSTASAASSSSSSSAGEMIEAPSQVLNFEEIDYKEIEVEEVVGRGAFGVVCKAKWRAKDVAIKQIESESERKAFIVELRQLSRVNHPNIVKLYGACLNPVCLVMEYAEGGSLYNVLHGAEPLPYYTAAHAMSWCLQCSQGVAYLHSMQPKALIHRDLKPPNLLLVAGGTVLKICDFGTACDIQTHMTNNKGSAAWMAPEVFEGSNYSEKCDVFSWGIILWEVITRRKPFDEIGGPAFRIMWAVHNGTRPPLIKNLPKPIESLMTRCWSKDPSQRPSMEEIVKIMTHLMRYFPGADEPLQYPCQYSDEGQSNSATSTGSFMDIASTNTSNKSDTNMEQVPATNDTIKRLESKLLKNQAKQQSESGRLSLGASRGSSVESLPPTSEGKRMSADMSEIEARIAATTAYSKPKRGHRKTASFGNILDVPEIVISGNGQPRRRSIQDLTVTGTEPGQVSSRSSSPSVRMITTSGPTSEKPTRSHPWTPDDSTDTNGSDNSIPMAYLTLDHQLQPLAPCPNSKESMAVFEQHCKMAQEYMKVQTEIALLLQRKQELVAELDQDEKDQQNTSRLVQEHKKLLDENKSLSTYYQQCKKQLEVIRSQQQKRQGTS
Particulars: at 1 µM.

Test [13] has as its target T1, Mitogen-activated protein kinase kinase kinase 7 (Homo sapiens). The conditions noted are these: at 10 µM.
For test [14], the target named is T2, Serine/threonine-protein kinase TAO1 (Homo sapiens) (UniProt Q7L7X3).
T2 sequence (whole entry): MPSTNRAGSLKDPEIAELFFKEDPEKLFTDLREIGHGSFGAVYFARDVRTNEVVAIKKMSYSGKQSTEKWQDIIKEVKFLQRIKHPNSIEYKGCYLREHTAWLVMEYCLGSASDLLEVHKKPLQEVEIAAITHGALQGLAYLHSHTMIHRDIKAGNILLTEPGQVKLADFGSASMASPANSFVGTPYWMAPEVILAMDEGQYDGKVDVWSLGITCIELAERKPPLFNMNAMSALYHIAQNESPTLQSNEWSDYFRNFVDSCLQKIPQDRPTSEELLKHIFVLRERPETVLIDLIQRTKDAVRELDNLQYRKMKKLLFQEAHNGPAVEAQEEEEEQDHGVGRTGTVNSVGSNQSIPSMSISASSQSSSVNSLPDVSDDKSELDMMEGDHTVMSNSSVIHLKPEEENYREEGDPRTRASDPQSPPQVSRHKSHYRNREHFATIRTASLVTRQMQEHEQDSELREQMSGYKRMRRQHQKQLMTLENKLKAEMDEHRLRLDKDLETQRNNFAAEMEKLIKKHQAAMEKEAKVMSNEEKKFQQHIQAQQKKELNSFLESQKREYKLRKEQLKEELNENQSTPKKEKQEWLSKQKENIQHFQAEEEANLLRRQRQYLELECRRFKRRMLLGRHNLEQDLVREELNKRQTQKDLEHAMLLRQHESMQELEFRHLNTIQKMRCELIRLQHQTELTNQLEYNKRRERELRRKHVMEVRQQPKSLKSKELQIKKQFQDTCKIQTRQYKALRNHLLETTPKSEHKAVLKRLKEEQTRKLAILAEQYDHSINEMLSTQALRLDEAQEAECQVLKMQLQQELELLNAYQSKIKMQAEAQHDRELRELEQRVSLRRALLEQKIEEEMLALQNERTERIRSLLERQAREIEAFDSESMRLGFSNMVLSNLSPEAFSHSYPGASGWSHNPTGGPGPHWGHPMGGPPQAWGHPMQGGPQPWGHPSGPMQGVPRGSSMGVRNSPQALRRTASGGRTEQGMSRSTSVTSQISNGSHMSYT
Particulars: at 1 µM.

The target in test [15] is T2, Serine/threonine-protein kinase TAO1 (Homo sapiens). Particulars: at 10 µM.
For test [16], the target named is T3, Serine/threonine-protein kinase TAO2 (Homo sapiens) (UniProt Q9UL54).
T3 sequence (whole entry): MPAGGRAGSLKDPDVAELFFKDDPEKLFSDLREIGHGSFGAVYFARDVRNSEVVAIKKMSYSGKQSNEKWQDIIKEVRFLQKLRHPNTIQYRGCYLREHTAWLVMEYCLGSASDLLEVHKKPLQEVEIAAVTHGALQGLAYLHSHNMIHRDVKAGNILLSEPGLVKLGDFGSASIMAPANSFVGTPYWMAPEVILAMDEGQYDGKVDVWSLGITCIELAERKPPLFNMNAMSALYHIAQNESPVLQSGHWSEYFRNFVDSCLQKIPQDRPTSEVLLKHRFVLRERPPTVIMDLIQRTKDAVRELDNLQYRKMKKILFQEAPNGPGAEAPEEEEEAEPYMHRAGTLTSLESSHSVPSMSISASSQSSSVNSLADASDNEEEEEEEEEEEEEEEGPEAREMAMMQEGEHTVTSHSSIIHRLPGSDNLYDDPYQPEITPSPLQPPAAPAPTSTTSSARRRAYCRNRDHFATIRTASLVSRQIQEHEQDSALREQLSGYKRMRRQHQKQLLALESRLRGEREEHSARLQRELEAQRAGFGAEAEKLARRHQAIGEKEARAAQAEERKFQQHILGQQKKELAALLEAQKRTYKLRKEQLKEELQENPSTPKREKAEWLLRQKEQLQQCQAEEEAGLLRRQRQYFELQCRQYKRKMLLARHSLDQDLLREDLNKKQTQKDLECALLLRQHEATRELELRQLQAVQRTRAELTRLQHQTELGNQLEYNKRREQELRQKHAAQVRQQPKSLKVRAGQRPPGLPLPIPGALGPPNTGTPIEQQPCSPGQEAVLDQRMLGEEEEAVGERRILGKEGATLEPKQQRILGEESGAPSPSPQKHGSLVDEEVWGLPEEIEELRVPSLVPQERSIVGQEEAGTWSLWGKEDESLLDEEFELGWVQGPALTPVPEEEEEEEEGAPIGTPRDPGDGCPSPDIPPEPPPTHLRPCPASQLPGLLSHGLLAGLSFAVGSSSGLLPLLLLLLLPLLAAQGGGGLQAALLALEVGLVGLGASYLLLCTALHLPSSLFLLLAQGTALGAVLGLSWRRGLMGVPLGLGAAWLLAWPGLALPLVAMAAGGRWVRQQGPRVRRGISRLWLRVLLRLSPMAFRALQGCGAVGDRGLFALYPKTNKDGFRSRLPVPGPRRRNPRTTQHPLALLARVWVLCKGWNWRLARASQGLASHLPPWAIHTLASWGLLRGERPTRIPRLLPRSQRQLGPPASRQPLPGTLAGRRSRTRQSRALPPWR
Particulars: at 1 µM.

Test [17] addresses T3, Serine/threonine-protein kinase TAO2 (Homo sapiens). The conditions noted are these: at 10 µM.
Test [18] deals with T4, Serine/threonine-protein kinase TAO3 (Homo sapiens) (UniProt Q9H2K8).
T4 sequence (whole entry): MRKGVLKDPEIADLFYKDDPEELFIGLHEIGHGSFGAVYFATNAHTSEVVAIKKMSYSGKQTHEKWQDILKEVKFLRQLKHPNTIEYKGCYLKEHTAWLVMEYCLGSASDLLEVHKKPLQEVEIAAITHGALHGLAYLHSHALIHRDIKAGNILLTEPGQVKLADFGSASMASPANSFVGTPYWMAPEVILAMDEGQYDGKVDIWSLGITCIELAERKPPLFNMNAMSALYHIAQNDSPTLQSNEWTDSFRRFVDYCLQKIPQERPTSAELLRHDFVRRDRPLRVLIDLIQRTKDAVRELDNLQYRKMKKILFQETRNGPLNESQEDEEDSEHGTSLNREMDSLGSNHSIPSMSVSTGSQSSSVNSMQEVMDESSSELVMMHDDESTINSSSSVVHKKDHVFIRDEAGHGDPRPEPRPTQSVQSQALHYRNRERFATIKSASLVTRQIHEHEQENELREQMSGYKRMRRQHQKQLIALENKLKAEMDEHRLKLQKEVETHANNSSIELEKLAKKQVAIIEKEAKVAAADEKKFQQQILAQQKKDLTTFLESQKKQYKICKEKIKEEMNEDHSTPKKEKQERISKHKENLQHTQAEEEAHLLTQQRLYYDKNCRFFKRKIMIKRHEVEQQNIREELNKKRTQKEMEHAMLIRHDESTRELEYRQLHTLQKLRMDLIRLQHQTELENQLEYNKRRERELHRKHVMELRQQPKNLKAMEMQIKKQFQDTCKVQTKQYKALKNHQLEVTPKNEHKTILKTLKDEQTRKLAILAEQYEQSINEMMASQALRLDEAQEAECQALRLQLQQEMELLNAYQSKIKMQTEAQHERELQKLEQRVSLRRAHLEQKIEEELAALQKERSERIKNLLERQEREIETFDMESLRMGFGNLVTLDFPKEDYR
Particulars: at 1 µM.

Test [19] has as its target T4, Serine/threonine-protein kinase TAO3 (Homo sapiens). Particulars: at 10 µM.
Test [20] concerns the target T5, Serine/threonine-protein kinase TBK1 (Homo sapiens) (UniProt Q9UHD2).
T5 sequence (whole entry): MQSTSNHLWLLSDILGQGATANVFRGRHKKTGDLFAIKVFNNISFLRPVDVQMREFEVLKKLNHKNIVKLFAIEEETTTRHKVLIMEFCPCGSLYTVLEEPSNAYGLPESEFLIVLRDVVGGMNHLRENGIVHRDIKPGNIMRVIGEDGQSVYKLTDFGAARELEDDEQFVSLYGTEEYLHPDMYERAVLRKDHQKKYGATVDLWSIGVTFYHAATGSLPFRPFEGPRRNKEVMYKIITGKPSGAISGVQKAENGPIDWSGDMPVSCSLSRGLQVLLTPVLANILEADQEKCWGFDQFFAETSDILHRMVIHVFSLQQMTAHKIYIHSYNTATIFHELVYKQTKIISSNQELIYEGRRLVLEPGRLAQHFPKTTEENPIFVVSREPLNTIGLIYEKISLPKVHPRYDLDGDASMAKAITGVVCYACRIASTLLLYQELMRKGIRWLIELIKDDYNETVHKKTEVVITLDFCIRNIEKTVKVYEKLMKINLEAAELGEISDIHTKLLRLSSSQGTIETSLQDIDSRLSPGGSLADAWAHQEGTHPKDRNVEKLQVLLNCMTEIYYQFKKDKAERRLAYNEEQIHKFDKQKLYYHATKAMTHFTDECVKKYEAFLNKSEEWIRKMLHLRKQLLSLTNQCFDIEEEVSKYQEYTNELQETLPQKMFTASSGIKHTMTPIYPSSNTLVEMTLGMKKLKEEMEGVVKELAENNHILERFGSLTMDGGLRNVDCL
Particulars: at 1 µM.

Serine/threonine-protein kinase PLK2 (Homo sapiens), sequence (Q9NYY3 whole entry, looked up): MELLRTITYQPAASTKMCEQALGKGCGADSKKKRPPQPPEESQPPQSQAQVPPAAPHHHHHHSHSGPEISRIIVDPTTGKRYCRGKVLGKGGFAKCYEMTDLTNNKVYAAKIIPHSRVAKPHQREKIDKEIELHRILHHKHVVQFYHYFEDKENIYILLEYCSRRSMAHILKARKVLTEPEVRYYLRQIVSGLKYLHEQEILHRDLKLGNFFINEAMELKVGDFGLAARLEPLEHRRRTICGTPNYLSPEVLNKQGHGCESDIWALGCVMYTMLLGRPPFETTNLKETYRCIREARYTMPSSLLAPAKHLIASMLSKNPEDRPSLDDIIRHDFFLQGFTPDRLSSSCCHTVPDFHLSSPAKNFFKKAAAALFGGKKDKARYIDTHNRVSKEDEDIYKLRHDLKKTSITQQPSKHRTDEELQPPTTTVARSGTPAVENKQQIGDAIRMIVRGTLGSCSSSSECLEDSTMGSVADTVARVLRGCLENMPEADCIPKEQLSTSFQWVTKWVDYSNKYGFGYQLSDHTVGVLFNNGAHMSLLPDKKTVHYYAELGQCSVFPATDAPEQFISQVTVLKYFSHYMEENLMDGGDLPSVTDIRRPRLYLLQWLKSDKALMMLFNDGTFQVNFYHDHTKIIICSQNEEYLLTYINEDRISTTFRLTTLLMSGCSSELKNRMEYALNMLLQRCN
Serine/threonine-protein kinase SIK1 (Homo sapiens), sequence (P57059 whole entry): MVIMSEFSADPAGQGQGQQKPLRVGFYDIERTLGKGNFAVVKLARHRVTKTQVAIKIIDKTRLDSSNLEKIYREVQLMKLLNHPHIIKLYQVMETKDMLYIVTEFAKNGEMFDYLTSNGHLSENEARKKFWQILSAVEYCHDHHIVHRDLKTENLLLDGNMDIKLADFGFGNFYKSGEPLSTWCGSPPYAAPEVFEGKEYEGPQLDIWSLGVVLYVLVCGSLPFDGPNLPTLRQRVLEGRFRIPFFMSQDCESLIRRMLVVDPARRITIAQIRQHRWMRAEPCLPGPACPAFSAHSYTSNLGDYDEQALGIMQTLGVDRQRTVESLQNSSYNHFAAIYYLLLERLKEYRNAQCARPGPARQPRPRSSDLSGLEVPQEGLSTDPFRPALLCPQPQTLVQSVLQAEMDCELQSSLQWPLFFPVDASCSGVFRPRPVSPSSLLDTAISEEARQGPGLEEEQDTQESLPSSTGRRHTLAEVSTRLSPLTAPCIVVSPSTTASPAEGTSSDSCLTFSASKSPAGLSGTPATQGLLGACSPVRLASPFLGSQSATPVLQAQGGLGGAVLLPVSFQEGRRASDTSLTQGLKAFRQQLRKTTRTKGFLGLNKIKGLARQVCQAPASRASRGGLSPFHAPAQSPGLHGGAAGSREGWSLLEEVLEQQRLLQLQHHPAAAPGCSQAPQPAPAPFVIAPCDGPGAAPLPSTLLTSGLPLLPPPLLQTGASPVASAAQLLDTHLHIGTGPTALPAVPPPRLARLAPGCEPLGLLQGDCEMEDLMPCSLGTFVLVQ
Serine/threonine-protein kinase 33 (Homo sapiens), sequence (Q9BYT3 whole entry, looked up): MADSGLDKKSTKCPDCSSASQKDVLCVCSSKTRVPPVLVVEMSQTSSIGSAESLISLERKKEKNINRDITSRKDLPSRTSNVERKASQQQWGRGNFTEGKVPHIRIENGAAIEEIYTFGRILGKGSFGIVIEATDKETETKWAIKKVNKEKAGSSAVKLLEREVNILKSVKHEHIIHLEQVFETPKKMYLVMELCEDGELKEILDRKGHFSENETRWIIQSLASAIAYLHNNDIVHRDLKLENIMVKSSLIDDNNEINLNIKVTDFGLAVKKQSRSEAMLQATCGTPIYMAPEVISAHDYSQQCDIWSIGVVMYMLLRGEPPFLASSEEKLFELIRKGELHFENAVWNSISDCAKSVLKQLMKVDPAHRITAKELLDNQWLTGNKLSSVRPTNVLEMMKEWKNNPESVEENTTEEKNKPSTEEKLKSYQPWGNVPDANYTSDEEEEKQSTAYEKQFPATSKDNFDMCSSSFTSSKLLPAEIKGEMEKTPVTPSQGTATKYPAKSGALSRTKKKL
SRSF protein kinase 2 (Homo sapiens), sequence (P78362 whole entry, looked up): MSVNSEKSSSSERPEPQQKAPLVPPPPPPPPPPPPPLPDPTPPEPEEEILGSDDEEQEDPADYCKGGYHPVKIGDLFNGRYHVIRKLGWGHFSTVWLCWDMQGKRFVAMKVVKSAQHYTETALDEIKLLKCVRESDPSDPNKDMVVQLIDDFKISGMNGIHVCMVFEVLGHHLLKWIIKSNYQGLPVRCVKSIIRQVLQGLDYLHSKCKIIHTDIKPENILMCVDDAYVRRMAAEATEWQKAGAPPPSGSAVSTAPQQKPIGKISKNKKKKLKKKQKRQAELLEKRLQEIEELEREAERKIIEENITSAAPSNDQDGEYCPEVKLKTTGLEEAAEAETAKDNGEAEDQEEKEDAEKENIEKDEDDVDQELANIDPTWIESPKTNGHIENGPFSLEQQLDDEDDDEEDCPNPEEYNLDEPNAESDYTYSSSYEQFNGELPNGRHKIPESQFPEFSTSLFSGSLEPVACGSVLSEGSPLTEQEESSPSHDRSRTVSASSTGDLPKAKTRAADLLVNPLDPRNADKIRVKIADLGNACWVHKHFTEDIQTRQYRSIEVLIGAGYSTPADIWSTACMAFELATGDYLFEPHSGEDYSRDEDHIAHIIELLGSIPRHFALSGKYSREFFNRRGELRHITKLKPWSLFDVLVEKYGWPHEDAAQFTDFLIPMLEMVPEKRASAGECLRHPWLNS
SRSF protein kinase 1 (Homo sapiens), sequence (Q96SB4 whole entry): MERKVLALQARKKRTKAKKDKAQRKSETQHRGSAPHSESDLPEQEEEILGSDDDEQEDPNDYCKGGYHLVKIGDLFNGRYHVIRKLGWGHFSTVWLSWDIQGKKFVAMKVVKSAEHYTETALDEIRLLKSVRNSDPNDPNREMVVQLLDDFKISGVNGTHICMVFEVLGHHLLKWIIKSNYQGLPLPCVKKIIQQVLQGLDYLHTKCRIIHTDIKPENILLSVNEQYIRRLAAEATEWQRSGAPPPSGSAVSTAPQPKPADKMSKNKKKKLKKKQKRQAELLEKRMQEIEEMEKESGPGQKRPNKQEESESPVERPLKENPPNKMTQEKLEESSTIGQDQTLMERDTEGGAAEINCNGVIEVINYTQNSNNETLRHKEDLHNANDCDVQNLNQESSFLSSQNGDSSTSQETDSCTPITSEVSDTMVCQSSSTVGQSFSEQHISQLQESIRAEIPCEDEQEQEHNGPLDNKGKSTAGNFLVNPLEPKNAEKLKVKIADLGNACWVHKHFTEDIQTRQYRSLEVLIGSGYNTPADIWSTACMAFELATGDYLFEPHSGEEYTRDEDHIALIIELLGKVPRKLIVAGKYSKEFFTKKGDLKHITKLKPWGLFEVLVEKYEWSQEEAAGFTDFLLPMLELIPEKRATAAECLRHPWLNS

With `CCN(CC)CCCCN1c2ccccc2Oc2ccc(Cl)cc21`, the residual activity in [1] is 59%; in [2] it was 101%; in [3], 117%; in [4], 104%; in test [5], 82%; in test [6], 107%. Moreover, the residual activity in [7] came out at 109%; in [8] it was 109%; in test [9], 104%; in test [10] it was 137%; in [11] it was 93%; in test [12], 97%. Moreover, the residual activity worked out at 90% in [13]; 117% in [14]; 100% in [15]; 100% in test [16]; 92% in [17]; 101% in test [18]. The values for the residual activity in [19] and in test [20] were 96% and 91%, respectively.

Regarding `COc1cc2ncnc(Nc3ccc(NC(=O)c4ccccc4)cc3)c2cc1OC`, the residual activity in test [1] is 18%; in [4], 107%; in test [5], 103%; in test [6], 109%; in [7], 108%; in test [9], 85%. Also, the residual activity in test [11] amounted to 88%; in test [12] it was 107%; in test [13], 96%; in [15], 94%; in [16] it was 98%; in test [17] it was 83%. Also, the residual activity in [18] was 102%; in [19], 84%; in test [20] it was 96%.

On to `O=C1NC(=O)c2c1c1c3ccccc3[nH]c1c1[nH]c3cc(Br)ccc3c21`, for which the residual activity in test [1] worked out at 83%; in test [2], 82%; in test [3], 96%; in test [4] it was 83%; in test [5], 77%; in test [6], 94%. Besides, the residual activity in test [7] is 88%; in [8], 93%; in [9], 94%; in test [10], 104%; in [11], 79%; in test [12] it was 94%. In addition, the residual activity was 84% in [13]; 92% in test [14]; 92% in test [15]; 103% in [16]; 92% in [17]; 93% in test [18]. Moreover, the figures for the residual activity in [19] and in test [20] were 94% and 75%, respectively.
